# Assay results: PubChem BioAssay AID504380 (National Center for Advancing Translational Sciences (NCATS), 2011)
# Activity calls are given as the source filed them. No rule for the calls is given here.
# Test: RT-PCR Analysis of TSH-dependent transcripts in primary cultures of human thyrocytes
# Details: RT-PCR mRNA levels, 48 h; DIO2 mRNA change: measured here: DIO2 transcript; NIS mRNA change: measured here: NIS transcript, concentration not given here; TG mRNA change: concentration not given here; TPO mRNA change: measured here: TPO transcript, concentration not given here; TSHR mRNA change: measured here: TSHR transcript, concentration not given here
# From the text: TSH is an alpha/beta heterodimeric glycoprotein hormone secreted from the anterior pituitary gland which belongs to the glycoprotein hormone family. The actions of TSH are mediated by a seven-transmembrane receptor, which upon TSH binding couples preferentially to the G-alpha (s) protein (Gs), resulting in activation of adenylate cyclase and increase in cyclic adenosine 3', 5' monophosphate (cAMP). The TSH receptor (THSR) is mainly expressed in thyroid follicular cells and regulates their growth and function. This cell based assay was conducted on a TSHR transfected HEK 293 cell line, measuring cAMP stimulation using antibody-based Homogeneous Time Resolved Fluorescence (HTRF). Our goal is to identify small molecules that will inhibit (antagonize) the thyroid-stimulating hormone receptor (TSHR), a member of the 7 transmembrane-spanning receptor (7TMR) family of cell surface receptors. TSHR-mediated hyperthyroidism is important in thyroid pathology. The development of small molecule antagonists of TSHR may lead to therapeutic approaches for TSHR-mediated hyperthyroidism caused by constitutively activating mutations or stimulating auto-antibodies associated with Graves' disease. Graves' disease is the leading cause of hyperthyroidism and is caused by autoantibodies that stimulate TSHR (TsAbs) causing thyroid growth and unregulated overproduction of thyroid hormones and existing treatments have liabilities (agranulocytosis). In addition, TSHRs are known to be expressed in multiple extrathyroidal tissues including bone, brain, kidney, testis, fat and cells of the immune system but the role of the TSHR in these tissues is not clear. Therefore, TSHR antagonists/inverse agonists could be used as probes of extrathyroidal TSHR function. Finally, TSHR inverse agonists, which are a subclass of antagonists that inhibit agonist-independent (or basal or constitutive) TSHR signaling, could be used to inhibit TSH-independent signaling in patients with recurrent or metastatic thyroid cancer who are receiving thyroid hormone to suppress TSH. This assays looks for effects on TSH-dependent functions in primary human thyrocytes. Total RNA is purified using RNeasy Micro kits. RT-PCR is performed in 25-ul reactions using cDNA prepared from 100 ng or less of total RNA and Universal PCR Master Mix (Applied Biosystems). mRNA levels are measured using primers and probes from Applied Biosystems. Quantitative RT-PCR results are normalized to GAPDH to correct for differences in RNA input.
# Thyroid tissue samples were collected from normal thyroid tissue from patients undergoing total thyroidectomy for thyroid cancer at the National Institutes of Health Clinical Center. Surgical specimens were maintained in Hanks' balanced salt solution (HBSS) on ice, minced into small pieces, and digested with 3 mg/ml collagenase type IV (Life Technologies). Monodispersed cells were plated in 10 ml DMEM with 10% FBS in 10-cm tissue culture dishes and incubated at 37C in a humidified5%CO2 incubator, and after 24 h, the primary cultures of adherent thyroid cells were obtained. For determination of thyroglobulin (TG), thyroid peroxidase (TPO), TSHR, sodium iodide symporter (NIS), or deiodinase type 2 (DIO2) mRNAexpression, thyrocytes were seeded into 12-well plates at a density of 1 x 10^5 cells per well. The cells were incubated in DMEM with 2% FBS and 1 mM 3-isobutyl-1-methylxanthine (IBMX) for 48 h in the presence or absence of compound.
SMILES,TPO mRNA change [%],TSHR mRNA change [%],DIO2 mRNA change [%],NIS mRNA change [%],TG mRNA change
COc1ccc(C2Nc3ccccc3C(=O)N2Cc2ccco2)cc1COc1c(C)cccc1C (stereo not given),-40,-33,0,-35,-71% (active)
